The panel holds about 79,000 compounds, 15% with a hit somewhere; the sample as a whole holds those more often. A number with no mark means an inactive call. Active and inactive are the calls of the source. Rule as the data show it: active = growth inhibition above about 70%; inactive = the rest.
Assays:
[1] = NCI Yeast Anticancer Drug Screen. Data for the rad50 strain (AID 155);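 also: 0% = growth of vehicle-only cultures of the same strain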; details: S. cerevisiae rad50 strain growth inhibition, hits give high values
How it was run: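 Readout: growth inhibition relative to vehicle-treated cultures. Compound exposure was carried out in a genetically defined yeast strain deficient in DNA damage repair.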

[2] = NCI Yeast Anticancer Drug Screen. Data for the mec2-1 strain (AID 157); details: S. cerevisiae mec2-1 strain, hits give high values
How it was run: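 Readout is yeast growth inhibition, normalised to vehicle-treated controls, in the mec2-1 strain exposed to compound.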

[3] = NCI Yeast Anticancer Drug Screen. Data for the sgs1 mgt1 strain (AID 161);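 also: 0% = growth of cultures given vehicle only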; details: S. cerevisiae sgs1 mgt1 strain, hits give high values
How it was run: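 Compounds are added to genetically altered yeast, and growth is compared with cultures given vehicle alone to give percent inhibition.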

[4] = NCI Yeast Anticancer Drug Screen. Data for the cln2 rad14 strain (AID 165);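 also: 0% = growth equal to vehicle treated cultures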; details: S. cerevisiae cln2 rad14 strain, hits give high values
How it was run: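 Relative to vehicle controls, growth inhibition of compound-treated cln2 rad14 yeast was recorded.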

[5] = NCI Yeast Anticancer Drug Screen. Data for the bub3 strain (AID 167); details: S. cerevisiae bub3 mutant strain, hits give high values
How it was run: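 Readout: yeast growth inhibition, expressed relative to vehicle-only wells. The test organism is a mutant strain from a panel with lesions in DNA repair or checkpoint genes.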

[6] = NCI Yeast Anticancer Drug Screen. Data for the mlh1 rad18 strain (AID 175); details: S. cerevisiae mlh1 rad18 strain growth inhibition, hits give high values
How it was run: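 Test agents were incubated with a yeast strain of defined genotype (DNA damage repair defect). Inhibition of growth was derived by comparison with vehicle-exposed cultures.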

[7] = at 5.0 µM (retest, dose inferred, filed as 0.5)
[8] = at 50.0 µM (retest, dose inferred, filed as 5.0)

SMILES | growth inhibition [1, 7] [%] | growth inhibition [1, 8] | growth inhibition ([1]; at 50.0 µM) | growth inhibition [2, 7] [%] | growth inhibition [2, 8] | growth inhibition ([2]; at 50.0 µM) | growth inhibition [3, 7] [%] | growth inhibition [3, 8] | growth inhibition ([3]; at 50.0 µM) | growth inhibition [4, 7] [%] | growth inhibition [4, 8] | growth inhibition ([4]; at 50.0 µM) | growth inhibition [5, 7] | growth inhibition [5, 8] | growth inhibition ([5]; at 50.0 µM) | growth inhibition [6, 7] [%] | growth inhibition [6, 8] | growth inhibition ([6]; at 50.0 µM)
C/C=C/c1ccc(OCC(=O)O)c(OC)c1 | -14 | -10% | 99% (active) | -9 | -18% | 98.2% (active) | 8 | 1% | 98.2% (active) | -3 | -11% | 98.2% (active) | -31% | -4% | 98.8% (active) | -5 | -11% | 98% (active)
CCOC(=O)C(N=Nc1ccc(Br)c(C)c1)C(C)=O (configuration not stated) | -4 | 81% (active) | 92.2% (active) | -7 | 27% | 84.1% (active) | 1 | 92% (active) | 98% (active) | 11 | 50% | 76.8% (active) | -6% | 64% | 88% (active) | 4 | 88% (active) | 97.5% (active)
c1ccc(SSc2ccccc2)cc1 | -6 | 64% | 47.3% | -38 | 18% | 20.7% | 0 | 25% | 77% (active) | 1 | 3% | 18.9% | 38% | 20% | 26.7% | -2 | 50% | 87.7% (active)
CCOC(=O)Nc1nc2ccc(Cn3cccc3)cc2[nH]1 | 25 | 31% | 17.8% | 19 | 22% | -12.5% | 24 | 24% | 10.9% | 33 | 24% | 6.05% | 22% | 24% | -1.9% | 25 | 23% | -0.95%
COC(=O)CC1SC(=S)N(Cc2ccc(Cl)cc2)C1=O (configuration not stated) | -6 | 80% (active) | 98.1% (active) | -8 | 61% | 92.5% (active) | 2 | 93% (active) | 98.5% (active) | -59 | 28% | 55.6% | -15% | 81% (active) | 87.5% (active) | -25 | 88% (active) | 98% (active)
Cc1ccnc(-c2cc(C)ccn2)c1 | 6 | 96% (active) | 64% | -3 | 98% (active) | 23.1% | -4 | 57% | 57.9% | -1 | 95% (active) | -46.7% | 4% | 91% (active) | -3.15% | 7 | 98% (active) | 37.9%
CCCn1c2ccccc2c2ccc3c(c21)C(=O)C=CC3=O | 31 | 69% | 67.8% | 27 | 80% (active) | 61.9% | 37 | 73% (active) | 70.7% (active) | 18 | 35% | 56.3% | 37% | 80% (active) | 65% | 42 | 77% (active) | 62.7%
CCC[CH2][Sn]([CH2]CCC)([O]C(=O)C(OC)c1ccccc1)[O]C(=O)C(OC)c1ccccc1 (configuration not stated) | 44 | 97% (active) | 89% (active) | 40 | 96% (active) | 88.3% (active) | 44 | 96% (active) | 84% (active) | 36 | 96% (active) | 88.8% (active) | 77% (active) | 98% (active) | 92% (active) | 57 | 98% (active) | 88.3% (active)
COc1cccc(C(c2cc3c(cc2O)OCO3)N2CCCC2)c1O (configuration not stated) | 0 | 52% | 48.2% | 1 | 44% | 46.5% | -5 | 48% | 61.1% | -6 | 24% | 7.85% | 6% | 47% | 41.2% | -1 | 62% | 77% (active)

From PubChem BioAssay (NCI)
